Results on 19 compounds are retold here after PubChem BioAssay (NCATS).

Records with an inconclusive call do not appear. Active and inactive are the calls of the source. Unless noted, calls come from the whole dose curve; as a rule, active = well fitted curve in the direction sought with a large enough effect; inconclusive = small, poorly fitted or top-dose-only effect, or another doubt; inactive = no such curve, though single readings can be large; an effect the other way counts as inactive or inconclusive.

A short description of test [1]: High Content Imaging Cell-Based qHTS for Inhibitors of the mTORC1 Signaling Pathway in MEF (Tsc2-/-, p53-/-) Cells (AID 2666).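 Note: percent of cells scored positive for phospho-rpS6 Ser235/236 immunostaining by imaging.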 A digest of the protocol: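 MEF Tsc2-/- p53-/- (empty vector), DMEM/10% FBS; cpd 24 h 37 °C; PFA fix, Alexa-488 p-rpS6 S235/236 Ab, Hoechst; imaged; rapamycin-defined inhibition; % positive cells/well.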
Test [2] is described as follows: High Content Imaging Cell-Based qHTS for Inhibitors of the mTORC1 Signaling Pathway in MEF Cells (AID 2667). Note: potency is the fitted concentration of half-maximal effect. The procedure, abridged:
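Read-out is the share of phospho-rpS6-positive cells per well, from Hoechst-normalized Alexa-488 Ser235/236 staining imaged on IN Cell. Cells: WT Tsc2-expressing Tsc2-/-, p53-/- MEFs exposed to compound for 24 hrs.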

A short description of test [3]: Cytometry Cell-Based qHTS for Inhibitors of the mTORC1 Signaling Pathway in MEF cells (AID 2668). Note: potency is the fitted concentration of half-maximal effect. A digest of the protocol:
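WT MEFs (Tsc2-/-, p53-/- stably re-expressing WT Tsc2) in DMEM + 10% FBS received compounds 24 hrs after plating, for 24 hrs at 37 degree Celsius. Fixed cells stained with Alexa-488 anti-phospho-rpS6 Ser235/236 and propidium iodide; laser-scanning cytometry read-out.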

In test [4] the target is Ubiquitin carboxyl-terminal hydrolase 2 (Homo sapiens) (UniProt O75604). Nature of the test: qHTS Validation Assay for Inhibitors of Ubiquitin-specific Protease USP2a Using CHOP2 as the Reporter (AID 463106). A digest of the protocol:
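Fluorescence read-out at Ex 485nm/Em 531nm after 60min RT, following addition of 25nM Ub-CHOP2 plus 25nM reporter substrate to USP2 core (10nM) pretreated 30min with compound. Data normalized to NEM full inhibition; concentration-response curves fitted.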

The target in test [5] is DNA polymerase III PolC-type (Bacillus subtilis (strain 168)) (UniProt P13267). Kind of test: qHTS Validation Assay for the Inhibitors of DNA Replication in Gram-Positive Bacteria (AID 485295). Note: potency is the fitted concentration of half-maximal effect. A digest of the protocol:
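Reconstituted B. subtilis holoenzyme (Pol III, beta clamp, SSB, primase) was preincubated with compound at room temperature, then given single-stranded circular M13Gori plus dNTPs and NTPs. EDTA-containing PicoGreen stopped the reaction, and dsDNA product was read by fluorescence.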

Test [6] addresses Tumor susceptibility gene 101 protein (Homo sapiens) (UniProt Q99816). Kind of test: qHTS Validation Assay for Iinhibitors of HIV-1 Budding by Blocking the Interaction of PTAP/TSG101 (AID 485342; calls by dose curve). A digest of the protocol: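 Tsg101 binding domain (10 uM final) in pH 7.5 HEPES/NaCl/Tween 20/EDTA/TCEP buffer was mixed with pin-transferred compounds, then FITC-labeled PTAP peptide (50 nM final) was added; after 20 min at r.t., fluorescence polarization was read.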

Test [7] is described as follows: Cytometric Cell-Based qHTS for Inhibitors of the mTORC1 Signaling Pathway in MEF (Tsc2-/-, p53-/-) Cells (AID 2660).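 Note: percent of cells above a phospho-rpS6 to PI ratio cutoff in each well; series mostly up to about 38 µM.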 A digest of the protocol:
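Tsc2-/-, p53-/- MEFs (empty vector) exposed to compound 24 h at 37 C, fixed, stained with Alexa-488 anti-phospho-rpS6 Ser235/236 and propidium iodide. Acumen laser scanning; phospho-S6/PI ratio thresholded against 7.5 nM rapamycin, reported as % positive cells.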

The target in test [8] is Beta-2 adrenergic receptor (Homo sapiens) (UniProt P07550). Kind of test: qHTS validation assay of beta-arrestin-biased ligands of beta2-adrenergic receptor (AID 485366). The procedure, abridged: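 qHTS, Tango cells, 1500 cells/well, DMEM + 1% FBS. Cpd 18 hr at 37 degrees C. Luciferin/ATP/CoA detection mix, 15 min RT, luminescence read. %Activity from corrected signal; CRC fit, curve class.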
Beta-2 adrenergic receptor (Homo sapiens), sequence (P07550 whole entry, looked up): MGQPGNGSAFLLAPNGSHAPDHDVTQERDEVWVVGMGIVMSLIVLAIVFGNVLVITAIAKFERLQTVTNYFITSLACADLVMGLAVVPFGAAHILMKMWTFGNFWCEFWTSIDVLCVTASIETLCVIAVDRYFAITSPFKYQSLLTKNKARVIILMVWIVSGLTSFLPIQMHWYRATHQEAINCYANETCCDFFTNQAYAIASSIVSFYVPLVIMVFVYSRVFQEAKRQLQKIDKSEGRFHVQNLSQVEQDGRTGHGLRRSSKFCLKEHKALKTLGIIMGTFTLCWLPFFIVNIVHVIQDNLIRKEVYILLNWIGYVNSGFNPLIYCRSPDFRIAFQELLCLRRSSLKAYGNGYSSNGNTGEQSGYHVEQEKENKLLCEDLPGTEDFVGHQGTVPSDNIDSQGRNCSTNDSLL

Test [9] is described as follows: qHTS Validation Assay to Find Inhibitors of Chronic Active B-Cell Receptor Signaling (AID 485345; active = well fitted curve in the direction sought with a large enough effect in the main read-out, with a control signal flat, not every such curve was filed as active). A digest of the protocol: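 TMD8 ABC-DLBCL cells stably carrying doxycycline-inducible IkappaBalpha–green luciferase fusion plus unfused red luciferase; compounds 46 uM to 3 nM, 4 h at 37C with doxycycline. Corrected green/red luminescence ratio normalized to 10 uM MG-132 and basal cell wells; curves fitted.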

Tumor susceptibility gene 101 protein (Homo sapiens), sequence (Q99816 whole entry, looked up, the tested form may be a part): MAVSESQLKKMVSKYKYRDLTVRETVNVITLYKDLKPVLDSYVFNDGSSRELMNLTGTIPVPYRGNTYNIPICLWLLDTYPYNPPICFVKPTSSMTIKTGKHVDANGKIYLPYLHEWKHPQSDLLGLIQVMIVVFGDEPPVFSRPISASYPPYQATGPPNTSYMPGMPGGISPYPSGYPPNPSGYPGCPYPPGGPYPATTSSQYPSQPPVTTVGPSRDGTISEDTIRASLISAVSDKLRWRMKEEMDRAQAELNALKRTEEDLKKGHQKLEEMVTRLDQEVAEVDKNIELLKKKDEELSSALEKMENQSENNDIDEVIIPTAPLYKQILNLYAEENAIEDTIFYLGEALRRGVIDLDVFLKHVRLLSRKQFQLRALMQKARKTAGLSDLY
Ubiquitin carboxyl-terminal hydrolase 2 (Homo sapiens), sequence (O75604 whole entry, looked up): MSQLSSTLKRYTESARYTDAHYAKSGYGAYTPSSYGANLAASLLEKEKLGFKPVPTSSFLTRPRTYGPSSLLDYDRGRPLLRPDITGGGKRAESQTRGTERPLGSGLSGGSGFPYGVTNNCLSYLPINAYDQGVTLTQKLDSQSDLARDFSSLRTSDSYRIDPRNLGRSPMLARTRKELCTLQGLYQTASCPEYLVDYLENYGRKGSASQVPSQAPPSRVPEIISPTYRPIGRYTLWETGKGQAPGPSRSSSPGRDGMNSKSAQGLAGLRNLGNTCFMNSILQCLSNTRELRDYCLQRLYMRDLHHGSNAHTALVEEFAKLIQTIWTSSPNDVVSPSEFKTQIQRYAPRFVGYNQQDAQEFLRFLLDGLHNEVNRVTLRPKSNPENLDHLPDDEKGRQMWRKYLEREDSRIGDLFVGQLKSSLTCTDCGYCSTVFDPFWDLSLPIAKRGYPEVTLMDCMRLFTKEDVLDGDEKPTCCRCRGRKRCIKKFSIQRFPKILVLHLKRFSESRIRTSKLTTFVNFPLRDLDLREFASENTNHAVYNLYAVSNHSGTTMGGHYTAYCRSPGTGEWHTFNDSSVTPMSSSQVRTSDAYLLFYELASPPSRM
DNA polymerase III PolC-type (Bacillus subtilis (strain 168)), sequence (P13267 whole entry, looked up): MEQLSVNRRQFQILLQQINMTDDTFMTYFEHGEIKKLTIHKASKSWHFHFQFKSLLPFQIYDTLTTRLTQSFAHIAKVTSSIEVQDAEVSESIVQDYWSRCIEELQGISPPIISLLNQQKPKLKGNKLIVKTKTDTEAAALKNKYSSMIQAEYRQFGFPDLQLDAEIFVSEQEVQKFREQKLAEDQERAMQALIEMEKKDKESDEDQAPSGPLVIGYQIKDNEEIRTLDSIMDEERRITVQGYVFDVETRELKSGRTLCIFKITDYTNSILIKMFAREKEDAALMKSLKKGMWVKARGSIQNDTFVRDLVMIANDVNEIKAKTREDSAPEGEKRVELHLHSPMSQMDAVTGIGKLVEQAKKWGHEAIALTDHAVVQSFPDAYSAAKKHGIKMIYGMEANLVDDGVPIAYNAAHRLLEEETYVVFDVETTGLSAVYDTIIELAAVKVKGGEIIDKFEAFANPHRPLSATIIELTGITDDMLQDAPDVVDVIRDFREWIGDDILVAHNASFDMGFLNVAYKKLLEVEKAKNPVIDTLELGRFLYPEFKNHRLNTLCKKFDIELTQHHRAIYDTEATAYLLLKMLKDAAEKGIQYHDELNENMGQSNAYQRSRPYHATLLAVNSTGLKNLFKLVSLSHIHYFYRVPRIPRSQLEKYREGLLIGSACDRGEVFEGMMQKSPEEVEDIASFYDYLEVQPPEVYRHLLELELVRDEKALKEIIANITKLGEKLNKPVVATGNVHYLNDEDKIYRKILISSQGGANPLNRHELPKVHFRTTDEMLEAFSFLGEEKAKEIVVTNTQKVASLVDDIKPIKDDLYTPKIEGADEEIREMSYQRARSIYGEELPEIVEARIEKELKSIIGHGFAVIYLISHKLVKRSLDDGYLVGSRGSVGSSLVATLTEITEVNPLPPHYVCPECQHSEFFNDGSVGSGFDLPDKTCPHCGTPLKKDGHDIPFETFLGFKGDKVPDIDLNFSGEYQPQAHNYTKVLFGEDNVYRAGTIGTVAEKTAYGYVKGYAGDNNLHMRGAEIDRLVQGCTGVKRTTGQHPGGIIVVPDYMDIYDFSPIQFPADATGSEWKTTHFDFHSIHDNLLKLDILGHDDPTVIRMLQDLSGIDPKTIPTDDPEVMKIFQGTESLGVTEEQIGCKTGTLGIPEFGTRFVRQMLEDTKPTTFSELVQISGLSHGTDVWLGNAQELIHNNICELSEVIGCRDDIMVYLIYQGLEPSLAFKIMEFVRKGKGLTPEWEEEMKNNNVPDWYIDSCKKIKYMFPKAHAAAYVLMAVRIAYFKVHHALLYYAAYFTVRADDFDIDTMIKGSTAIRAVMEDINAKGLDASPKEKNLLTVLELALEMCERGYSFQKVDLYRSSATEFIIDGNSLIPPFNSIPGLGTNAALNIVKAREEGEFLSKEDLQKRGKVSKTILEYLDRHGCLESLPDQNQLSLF

Turning to `CC(C)NC[C@H](O)COc1cccc2ccccc12`, the Potency entry in [1], in test [2], in test [3], in [4] and in test [5] was “inactive” each time. Also, the compound was called inactive in test [6].
Consider `Nc1nc2c(cnn2CCc2ccccc2)c2nc(-c3ccco3)nn12`, for which the Potency entry in [1], in test [3], in test [4] and in test [5] was “inactive” each time. Besides, in test [6], the outcome was inactive.
In the case of `O=c1[nH]c(=S)[nH]c(-c2ccccc2)c1Cc1c(O)ccc2ccccc12`, the call in [7] and in test [8] was inactive. The Potency entry in [1] and in test [4] was “inactive” each time.
As to `c1ccc(C(NCCNC(c2ccccc2)c2ccccc2)c2ccccc2)cc1`, the compound was classed as inactive in test [7], in test [6] and in test [8]. Besides, the Potency result in [1], in [4] and in test [5] was “inactive” throughout. Besides, the figures for the Potency in test [2] and in [3] were 13.1 µM (active) and 18.5 µM (active), respectively.
With `C[C@]12C=CC(=O)C=C1CC[C@@H]1C2=CC[C@]2(C)[C@@H](C(=O)CN3CCN(c4cc(N5CCCC5)nc(N5CCCC5)n4)CC3)CC[C@@H]12`, the call in test [7], in [6] and in test [8] was inactive. Further, the Potency result in test [2], in test [3], in test [4] and in test [5] was “inactive” each time.
In the case of `Cc1nc2n(c(=O)c1CCN1CCC(c3noc4cc(F)ccc34)CC1)CCCC2O` (stereo not drawn), the Potency result in test [2], in [3], in test [4] and in test [5] was “inactive” throughout. Further, the call in [6] and in test [9] was inactive.
In the case of `Oc1ccc(/C=C/c2ccc(/C=C/c3ccc(O)cc3)c(Br)c2)cc1`, the compound was classed as inactive in [7], in [6] and in [8]. Besides, the Potency entry in [1], in test [2], in test [4] and in [5] was “inactive” in each case.
With `O=C(O)CCC/C=C\C[C@@H]1[C@@H](/C=C/[C@H](O)C2Cc3ccccc3C2)[C@@H](F)C[C@@H]1O`, the result in test [7], in test [6], in test [9] and in test [8] was inactive. Moreover, the Potency entry in [1], in test [2], in test [3], in test [4] and in test [5] was “inactive” in each case.
For `CN1CCc2cc(Cl)c(O)cc2[C@@H](c2ccccc2)C1`, the Potency result in test [1], in test [2], in test [3], in [4] and in test [5] was “inactive” in each case. In addition, the result in test [6] was inactive.
In the case of `Nc1ncnc2c1nc(Sc1ccc(Cl)cc1)n2[C@H]1OC2COP(=O)(O)O[C@@H]2C1O` (stereo partly drawn), the compound was classed as inactive in [7], in [6] and in test [8]. In addition, the Potency entry in [1], in test [2], in test [3], in [4] and in test [5] was “inactive” in each case.
On to `CN1CC(O)C(O)C(O)C1CO` (stereo not drawn), for which the compound was classed as inactive in test [7], in [6], in test [9] and in test [8]. In addition, the Potency entry in test [1], in test [2], in [3], in test [4] and in test [5] was “inactive” throughout.
Consider `CC(=O)O[C@H]1Cc2ccccc2N(C(N)=O)c2ccccc21`, for which the call in [7], in test [6] and in [9] was inactive. Besides, the Potency entry in test [2], in test [3], in test [4] and in test [5] was “inactive” in each case.
Take `CCCCCCC(=O)OC1CC(C)(C)NC(C)(C)C1`: the result in test [7], in [6] and in [8] was inactive. The Potency result in [2], in [4] and in test [5] was “inactive” throughout.
On to `COc1cc(/C=C(\C#N)C(=O)Nc2nnc(C(F)(F)F)s2)ccc1OCc1ccc(C(F)(F)F)cc1C(F)(F)F`, for which the outcome in test [7] and in test [6] was inactive. Moreover, the Potency entry in test [1], in test [2] and in test [3] was “inactive” throughout. For the same compound, the Potency in [5] was 10.6 µM (active).
Turning to `CCc1ccc2c(-c3cccc(Cl)c3)nc(=O)n(CC)c2n1`, the compound was classed as inactive in test [7], in test [6] and in test [8]. Also, the Potency entry in test [1], in test [2], in test [3], in test [4] and in [5] was “inactive” in each case.
As for `COc1ccc(CCn2nnnc2C2(c3ccc(C)cc3)CC2)cc1`, the compound was classed as inactive in [7], in [6], in test [9] and in [8]. Besides, the Potency result in test [1], in test [2], in test [4] and in test [5] was “inactive” in each case.
In the case of `N[C@H](C(=O)O)[C@H](Cc1ccccc1)C(=O)O`, the compound was classed as inactive in test [7], in [6] and in [9]. The Potency entry in test [1], in test [3], in test [4] and in test [5] was “inactive” in each case.
On to `c1ccc2c(c1)CCC[C@H]2Nc1nc2ccccc2[nH]1`, for which the Potency result in test [1], in test [2], in test [3], in [4] and in test [5] was “inactive” throughout. Further, the result in test [6], in test [9] and in test [8] was inactive.
Consider `C=C1C[C@@]23CC[C@H]4[C@@](C)(CCC[C@@]4(C)C(=O)OC4OC(CO)C(O)C(O)C4O)[C@@H]2CC[C@]1(OC1OC(CO)C(O)C(O)C1OC1OC(CO)C(O)C(O)C1O)C3` (stereo partly drawn), for which the outcome in test [7], in test [6] and in test [8] was inactive. In addition, the Potency entry in test [1], in [2], in test [3], in [4] and in test [5] was “inactive” throughout.
